The record followed here is PubChem BioAssay (Tox21).

Each structure is given as a SMILES string. Values joined by “and” are separate entries in the source; they are usually repeats but may differ in a detail not shown here. Equal entries are not always repeated. Results filed as inconclusive are left out. Active and inactive are the calls of the source. Unless noted, calls come from the whole dose curve.

Test [1] can be described thus: qHTS assay to identify small molecule agonists of the vitamin D receptor (VDR) signaling pathway - cell viability counter screen (AID 743224; active = well fitted curve in the direction sought with a large enough effect in the repeat runs; an effect the other way counts as inactive or inconclusive; note: nearly all actives have a fitted effect of over 50% in size; note: potency is the fitted concentration of half-maximal effect). The procedure, abridged:
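Luminescence from CellTiter-Glo, read after 30 min at room temperature, reports viability of VDR-bla cells treated with compounds for 16 h at 37C in the wells used for the beta-lactamase FRET read.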
For orientation: Quantitative high-throughput screening tests each substance at several concentrations.

A short description of test [2]: qHTS assay to identify small molecule antagonists of the vitamin D receptor (VDR) signaling pathway - cell viability counter screen (AID 743225; active = well fitted curve in the direction sought with a large enough effect in the repeat runs; an effect the other way counts as inactive or inconclusive; note: nearly all actives have a fitted effect of over 50% in size; note: potency is the fitted concentration of half-maximal effect). In outline:
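Parallel cytotoxicity test: VDR-UAS-bla HEK 293T, 3 nM (final) 1-alpha,25-dihydroxyvitamin D3 with test compound, 16 h, 37C. Endpoint is CellTiter-Glo luminescence in the same wells.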

Test [3] is described as follows: qHTS assay to identify small molecule agonists of the NFkB signaling pathway - cell viability counter screen (AID 1159515). Note: series mostly up to about 61 µM; nearly all actives have a fitted effect of over 55% in size. In outline: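 Luminescence from CellTiter-Glo (30 min, room temperature) gives viability, measured in the same wells as the beta-lactamase reporter read. Cells were NFkB-bla ME-180, 2,000 per well, treated 5 hr with compounds.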
A short description of test [4]: qHTS assay to identify small molecule agonists of the endoplasmic reticulum stress response signaling pathway (AID 1159516; active = well fitted activation curve with a large enough effect in the signal ratio in the repeat runs, not every such curve was filed as active; the % refers to the signal ratio). In outline: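 Read-out is beta-lactamase cleavage of a FRET substrate (405 nm excitation; 460 and 530 nm emissions) in ESRE-bla HeLa cells after a 5 hr compound exposure at 37 C. Substrate incubation ran 2 hr at room temperature.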
Test [5] in a line: qHTS assay to identify small molecule agonists of the endoplasmic reticulum stress response signaling pathway - cell viability counter screen (AID 1159517).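 Note: HeLa cells carrying an ER stress response element beta-lactamase reporter; series mostly up to about 61 µM; nearly all actives have a fitted effect of over 50% in size.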 The procedure, abridged: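 Counter-screen wells were identical to the reporter wells. Cells were plated at 1,500 per well and dosed for 5 hr, then read for luminescence 30 min after CellTiter-Glo addition.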
Test [6] in a line: qHTS assay to identify small molecule antagonists of the retinoid-related orphan receptor gamma (ROR-gamma) signaling pathway - cell viability counter screen (AID 1159520; active = well fitted curve in the direction sought with a large enough effect in the repeat runs; an effect the other way counts as inactive or inconclusive; note: nearly all actives have a fitted effect of over 50% in size). In outline:
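Tet-on ROR gamma CHO cells were given compounds for 2 hr, then doxycycline hyclate at 1 uM final, and incubated 16 hr at 37 C. Viability was measured as ATP content by CellTiter-Glo luminescence.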

The target in test [7] is Nuclear receptor ROR-gamma (Homo sapiens) (UniProt P51449). The experiment in a line: qHTS assay to identify small molecule antagonists of the retinoid-related orphan receptor gamma (ROR-gamma) signaling pathway (AID 1159521; active = well fitted curve in the direction sought with a large enough effect in the repeat runs; an effect the other way counts as inactive or inconclusive; note: nearly all actives have a fitted effect of over 50% in size; note: potency is the fitted concentration of half-maximal effect). The procedure, abridged: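 Decreased RORE-driven luciferase luminescence indicates antagonism. Tet-on RORγ CHO cells received compound, then 1 uM final doxycycline 2 h later; signal read after 16 h incubation.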

Test [8] in a line: qHTS assay to identify small molecule agonists of the AP-1 signaling pathway - cell viability counter screen (AID 1159525). Note: nearly all actives have a fitted effect of over 55% in size. The procedure, abridged: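 AP-1-bla ME-180 cells in Opti-MEM with 0.5% dialyzed FBS, compound exposure 5 h at 37 C in 15-point titration. Viability read in the same wells as ATP content by CellTiter-Glo luminescence, normalised to tetra-n-octylammonium bromide and DMSO controls.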

A short description of test [9]: qHTS assay to identify small molecule agonists of the AP-1 signaling pathway (AID 1159526).
The target in test [10] is Retinoic acid receptor RXR-alpha (Homo sapiens) (UniProt P19793). In words: qHTS assay to identify small molecule agonists of the RXR signaling pathway (AID 1159527). Note: nearly all actives have a fitted effect of over 35% in size. In outline: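 16 hr incubation of compound-treated RXR-alpha-UAS-bla HEK 293T cells (2% charcoal-stripped FBS, 37 C) preceded a 2 hr room-temperature LiveBLAzer FRET substrate step and blue/green fluorescence measurement.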
Sequence of Retinoic acid receptor RXR-alpha (Homo sapiens) (P19793 whole entry, looked up): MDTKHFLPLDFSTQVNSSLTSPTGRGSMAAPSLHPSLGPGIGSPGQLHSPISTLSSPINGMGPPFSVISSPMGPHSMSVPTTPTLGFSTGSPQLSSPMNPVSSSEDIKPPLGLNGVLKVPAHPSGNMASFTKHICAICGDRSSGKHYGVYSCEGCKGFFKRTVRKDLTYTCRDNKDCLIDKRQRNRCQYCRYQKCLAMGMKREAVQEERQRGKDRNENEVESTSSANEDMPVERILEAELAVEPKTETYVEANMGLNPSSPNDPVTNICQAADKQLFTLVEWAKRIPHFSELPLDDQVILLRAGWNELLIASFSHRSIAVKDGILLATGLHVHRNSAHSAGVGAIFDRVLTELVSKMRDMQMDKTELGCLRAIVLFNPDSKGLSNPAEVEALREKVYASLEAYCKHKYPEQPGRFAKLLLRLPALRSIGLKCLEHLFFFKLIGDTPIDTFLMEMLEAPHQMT

On to `OCCOCCOCCOCCOCCO`, for which the Potency entry in [1], in test [2], in test [3], in test [4], in [5] and in test [6] was “inactive” in each case. For the same compound, the Potency result in test [7], in test [8] and in test [10] was “inactive” each time. In addition, the result in test [9] was inactive.

Turning to `CC(C=O)Cc1ccc(C(C)(C)C)cc1` (configuration not stated), the Potency result in test [1], in test [2], in test [3], in [4], in test [5] and in test [6] was “inactive” throughout. Also, the Potency result in test [7], in test [8] and in test [10] was “inactive” each time. The call in test [9] was inactive.

As to `CCc1cccc(O)c1`, the Potency result in test [1], in test [2], in test [3], in [4], in test [5] and in [6] was “inactive” each time. Also, the Potency result in [7], in [8] and in [10] was “inactive” in each case. In addition, in test [9], the result was inactive.

`c1cnc2c(c1)ccc1cccnc12`: the Potency is 1.97 µM (active) and 2.75 µM (active) and 436 nM (active) in test [1]; 5.49 µM (active) and 7.76 µM (active) in test [2]; 1.95 µM (active) and 5.45 µM (active) and 6.11 µM (active) in test [7]. Besides, the Potency entry in [3], in test [4], in test [5], in test [6] and in test [8] was “inactive” in each case.

Consider `CC(=O)C(C)C`, for which the Potency entry in test [1], in test [2], in test [3], in [4], in test [5] and in test [6] was “inactive” each time. In addition, the Potency entry in [7], in [8] and in test [10] was “inactive” in each case. In addition, the result in [9] was inactive.

Consider `OCC(O)CS` (configuration not stated), for which the Potency result in test [1], in test [2], in [3], in [4], in test [5] and in test [6] was “inactive” each time. For the same compound, the Potency result in [7], in test [8] and in test [10] was “inactive” each time. In [9], the call was inactive.

`O=C(O)Cc1c[nH]c2ccccc12`: the Potency result in [1], in test [2], in test [3], in test [4], in test [5] and in [6] was “inactive” in each case. Moreover, the Potency entry in test [7], in test [8] and in test [10] was “inactive” each time. In addition, the outcome in test [9] was inactive.

As to `O=C1CCCCCCCCCCC1`, the Potency result in test [1], in test [2], in test [3], in test [4], in test [5] and in [6] was “inactive” throughout. Further, the Potency result in test [7], in test [8] and in test [10] was “inactive” in each case. In addition, the outcome in test [9] was inactive.

As to `COc1ccc2cc3[n+](cc2c1OC)CCc1cc2c(cc1-3)OCO2`, the Potency entry in test [1], in test [3], in test [4], in [5], in test [6] and in [7] was “inactive” throughout. Further, in [8], the Potency entry was “inactive”. Moreover, the compound was called inactive in test [9].

Turning to `CCCCCCCCC(=O)O`, the Potency entry in test [1], in test [2], in [3], in [4], in [5] and in test [6] was “inactive” in each case. Also, the Potency result in [7], in test [8] and in [10] was “inactive” throughout. Further, in test [9], the call was inactive.

For the compound `C[n+]1ccn(CCO)c1`, the Potency result in [1], in [2], in [3], in test [4], in test [5] and in test [6] was “inactive” each time. Besides, the Potency result in test [7], in test [8] and in test [10] was “inactive” throughout. For the same compound, in [9], the call was inactive.

`O=C(O)C1=NN(c2ccc(S(=O)(=O)O)cc2)C(=O)C1`: the Potency entry in test [1], in [2], in [3], in test [4], in [5] and in test [6] was “inactive” in each case. Besides, the Potency entry in test [7], in [8] and in [10] was “inactive” each time. The compound was called inactive in [9].

For the compound `C=CC(=O)NCOCCCC`, the Potency entry in [1], in [2], in test [3], in test [4], in test [5] and in test [6] was “inactive” throughout. Besides, the Potency result in [7] and in [8] was “inactive” throughout. Besides, in test [9], the outcome was inactive.

With `CCOC(=O)CC(=O)OCC`, the Potency entry in [1], in test [2], in test [3], in test [4], in [5] and in test [6] was “inactive” throughout. For the same compound, the Potency result in test [7], in [8] and in test [10] was “inactive” throughout. Moreover, the call in test [9] was inactive.

Take `Cc1ccccc1C=O`: the Potency entry in test [1], in test [2], in test [3], in test [4], in test [5] and in test [6] was “inactive” each time. For the same compound, the Potency result in [7], in test [8] and in test [10] was “inactive” each time. In test [9], the result was inactive.

Regarding `Cc1ccccc1Cl`, the Potency result in test [1], in test [2], in test [3], in test [4], in [5] and in [6] was “inactive” each time. The Potency entry in test [7], in [8] and in test [10] was “inactive” each time. Also, the result in test [9] was inactive.

On to `COc1ccc(N)c(OC)c1`, for which the Potency entry in test [1], in test [2], in [3], in [4], in test [5] and in test [6] was “inactive” each time. For the same compound, the Potency result in test [7], in test [8] and in [10] was “inactive” in each case. In test [9], the compound was classed as inactive.

`CCCCCCC(=O)O`: the Potency result in test [1], in [2], in test [3], in test [4], in [5] and in test [6] was “inactive” each time. Besides, the Potency result in test [7], in test [8] and in test [10] was “inactive” throughout. Moreover, the call in test [9] was inactive.

Take `CCCCCNCCCCC`: the Potency entry in [1], in test [2], in test [3], in [4], in test [5] and in test [6] was “inactive” throughout. The Potency entry in test [7], in test [8] and in test [10] was “inactive” throughout. Also, the compound was called inactive in test [9].

For `CC(=O)OC/C=C(\C)CCC=C(C)C`, the Potency entry in [1], in test [2], in test [3], in test [4], in [5] and in test [6] was “inactive” throughout. The Potency result in test [7], in test [8] and in test [10] was “inactive” each time. Also, the call in test [9] was inactive.

As for `CC(C)c1ccc(C(C)C)cc1`, the Potency entry in test [1], in test [2], in test [3], in test [4], in test [5] and in test [6] was “inactive” throughout. Further, the Potency result in test [7], in test [8] and in test [10] was “inactive” each time. Also, the outcome in test [9] was inactive.

Regarding `CC(CN1c2ccccc2Sc2ccccc21)N(C)C` (configuration not stated), the Potency was 49.5 µM (active) and 43.6 µM (active) in [1]; 21.9 µM (active) in test [2]; 24.6 µM (active) and 54.5 µM (active) in test [7]. The Potency entry in [3], in test [4], in test [5], in [6], in test [8] and in test [10] was “inactive” in each case.

With `CC(COCC(C)OC(=O)c1ccccc1)OC(=O)c1ccccc1` (configuration not stated), the Potency result in test [1], in [2], in test [3], in [4], in test [5] and in test [6] was “inactive” each time. Also, the Potency result in [7] and in test [8] was “inactive” each time. In [9], the outcome was inactive.

Consider `Cc1cc(CC(=O)O)n(C)c1C(=O)c1ccc(Cl)cc1`, for which the Potency entry in test [1], in [2], in test [3], in test [4], in [5] and in test [6] was “inactive” throughout. In addition, the Potency result in test [7], in [8] and in test [10] was “inactive” each time. Further, the compound was called inactive in test [9].

Take `CC[N+](CC)(CC(=O)Nc1c(C)cccc1C)Cc1ccccc1`: the Potency entry in test [1], in [2], in test [3], in test [4], in [5] and in test [6] was “inactive” each time. Moreover, the Potency result in test [7], in [8] and in test [10] was “inactive” throughout. Further, the result in test [9] was inactive.

As to `Brc1ccc(Oc2ccc(Br)cc2)cc1`, the Potency result in [1], in [2], in test [3], in test [4], in test [5] and in [6] was “inactive” each time. Moreover, the Potency result in [7] and in test [8] was “inactive” throughout. Moreover, the compound was called inactive in [9].
